Data from ChEMBL document CHEMBL1961873, “Compounds: GSK PKIS; Assays: Nanosyn kinase panel” (2012).

Legend:
[1] = molecular target: Serine/threonine-protein kinase MARK2 (Homo sapiens) (UniProt Q7KZI7); conditions: at 1 µM
[2] = molecular target: PAS domain-containing serine/threonine-protein kinase (Homo sapiens) (UniProt Q96RG2); conditions: at 0.1 µM
[3] = molecular target: PAS domain-containing serine/threonine-protein kinase (Homo sapiens) (UniProt Q96RG2); conditions: at 1 µM
[4] = molecular target: Phosphorylase b kinase gamma catalytic chain, skeletal muscle/heart isoform (Homo sapiens) (UniProt Q16816); conditions: at 0.1 µM
[5] = molecular target: Phosphorylase b kinase gamma catalytic chain, skeletal muscle/heart isoform (Homo sapiens) (UniProt Q16816); conditions: at 1 µM
[6] = molecular target: T1, Phosphorylase b kinase gamma catalytic chain, liver/testis isoform (Homo sapiens) (UniProt P15735); conditions: at 0.1 µM
T1 sequence (whole entry): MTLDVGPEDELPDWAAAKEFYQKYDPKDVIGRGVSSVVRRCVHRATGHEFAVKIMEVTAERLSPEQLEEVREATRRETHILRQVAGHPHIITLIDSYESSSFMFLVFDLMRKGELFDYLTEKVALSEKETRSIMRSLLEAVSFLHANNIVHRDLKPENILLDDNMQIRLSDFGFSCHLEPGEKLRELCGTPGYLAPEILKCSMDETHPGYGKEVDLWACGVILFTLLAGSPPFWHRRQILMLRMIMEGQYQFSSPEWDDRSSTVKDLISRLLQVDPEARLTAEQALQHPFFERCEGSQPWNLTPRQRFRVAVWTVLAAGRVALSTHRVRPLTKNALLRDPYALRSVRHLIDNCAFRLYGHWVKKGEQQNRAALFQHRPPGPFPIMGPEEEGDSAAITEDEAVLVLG

[7] = molecular target: T1, Phosphorylase b kinase gamma catalytic chain, liver/testis isoform (Homo sapiens); conditions: at 1 µM
[8] = molecular target: Serine/threonine-protein kinase pim-1 (Homo sapiens) (UniProt P11309); conditions: at 0.1 µM
[9] = molecular target: Serine/threonine-protein kinase pim-1 (Homo sapiens) (UniProt P11309); conditions: at 1 µM
[10] = molecular target: Serine/threonine-protein kinase pim-2 (Homo sapiens) (UniProt Q9P1W9); conditions: at 0.1 µM;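 further: reported value is the mean percent inhibition of PIM2, measured in the GSK PKIS kinase inhibitor set screen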
Serine/threonine-protein kinase pim-2 (Homo sapiens), sequence (Q9P1W9 whole entry, looked up): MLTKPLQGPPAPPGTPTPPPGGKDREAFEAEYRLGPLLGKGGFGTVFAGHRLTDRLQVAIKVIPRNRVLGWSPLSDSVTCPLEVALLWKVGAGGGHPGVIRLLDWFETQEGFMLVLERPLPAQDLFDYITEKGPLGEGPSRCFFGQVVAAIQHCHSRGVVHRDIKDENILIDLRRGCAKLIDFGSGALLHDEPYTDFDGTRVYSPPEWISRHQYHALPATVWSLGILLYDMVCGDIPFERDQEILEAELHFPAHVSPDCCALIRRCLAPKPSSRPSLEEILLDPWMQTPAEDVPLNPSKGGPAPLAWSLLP

Serine/threonine-protein kinase MARK2 (Homo sapiens), sequence (Q7KZI7 whole entry, the tested form may be a part): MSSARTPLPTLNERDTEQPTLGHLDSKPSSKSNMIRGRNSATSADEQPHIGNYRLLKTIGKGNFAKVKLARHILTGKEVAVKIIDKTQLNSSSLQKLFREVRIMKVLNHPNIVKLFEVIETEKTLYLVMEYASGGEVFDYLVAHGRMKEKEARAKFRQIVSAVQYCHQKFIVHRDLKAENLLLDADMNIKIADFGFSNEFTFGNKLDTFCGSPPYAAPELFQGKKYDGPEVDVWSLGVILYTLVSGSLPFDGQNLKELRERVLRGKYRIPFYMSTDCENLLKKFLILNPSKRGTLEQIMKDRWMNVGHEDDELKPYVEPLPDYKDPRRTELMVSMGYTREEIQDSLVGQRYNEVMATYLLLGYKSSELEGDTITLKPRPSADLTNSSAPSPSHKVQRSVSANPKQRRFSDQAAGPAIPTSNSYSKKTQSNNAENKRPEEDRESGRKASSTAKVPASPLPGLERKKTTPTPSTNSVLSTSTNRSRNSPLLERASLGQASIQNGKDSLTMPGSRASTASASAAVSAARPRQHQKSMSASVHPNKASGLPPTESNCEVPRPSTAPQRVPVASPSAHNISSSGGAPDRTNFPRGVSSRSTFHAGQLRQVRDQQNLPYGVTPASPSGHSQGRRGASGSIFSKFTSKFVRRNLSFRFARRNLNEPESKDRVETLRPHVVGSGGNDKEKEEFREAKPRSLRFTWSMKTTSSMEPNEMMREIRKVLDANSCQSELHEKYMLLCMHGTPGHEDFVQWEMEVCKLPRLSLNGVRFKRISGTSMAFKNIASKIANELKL
Serine/threonine-protein kinase pim-1 (Homo sapiens), sequence (P11309 whole entry, looked up): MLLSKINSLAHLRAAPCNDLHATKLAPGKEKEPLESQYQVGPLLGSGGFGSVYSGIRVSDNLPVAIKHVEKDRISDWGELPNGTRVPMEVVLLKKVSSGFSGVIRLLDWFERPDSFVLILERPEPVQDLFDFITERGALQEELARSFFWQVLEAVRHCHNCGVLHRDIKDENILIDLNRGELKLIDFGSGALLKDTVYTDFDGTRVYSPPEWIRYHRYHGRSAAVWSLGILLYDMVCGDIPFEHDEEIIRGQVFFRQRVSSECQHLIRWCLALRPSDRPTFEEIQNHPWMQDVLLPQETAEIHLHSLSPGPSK
Phosphorylase b kinase gamma catalytic chain, skeletal muscle/heart isoform (Homo sapiens), sequence (Q16816 whole entry, looked up, canonical isoform): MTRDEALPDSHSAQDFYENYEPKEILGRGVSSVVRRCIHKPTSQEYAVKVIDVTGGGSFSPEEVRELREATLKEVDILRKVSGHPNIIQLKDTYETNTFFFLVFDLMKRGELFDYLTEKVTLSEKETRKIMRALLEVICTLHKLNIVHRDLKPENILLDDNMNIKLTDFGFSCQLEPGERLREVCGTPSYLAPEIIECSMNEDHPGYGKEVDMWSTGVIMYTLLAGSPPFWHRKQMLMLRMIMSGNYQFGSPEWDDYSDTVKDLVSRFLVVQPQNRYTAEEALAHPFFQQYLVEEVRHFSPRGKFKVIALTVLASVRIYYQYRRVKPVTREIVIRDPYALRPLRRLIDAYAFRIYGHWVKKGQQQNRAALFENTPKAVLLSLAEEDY
PAS domain-containing serine/threonine-protein kinase (Homo sapiens), sequence (Q96RG2 whole entry, the tested form may be a part, canonical isoform): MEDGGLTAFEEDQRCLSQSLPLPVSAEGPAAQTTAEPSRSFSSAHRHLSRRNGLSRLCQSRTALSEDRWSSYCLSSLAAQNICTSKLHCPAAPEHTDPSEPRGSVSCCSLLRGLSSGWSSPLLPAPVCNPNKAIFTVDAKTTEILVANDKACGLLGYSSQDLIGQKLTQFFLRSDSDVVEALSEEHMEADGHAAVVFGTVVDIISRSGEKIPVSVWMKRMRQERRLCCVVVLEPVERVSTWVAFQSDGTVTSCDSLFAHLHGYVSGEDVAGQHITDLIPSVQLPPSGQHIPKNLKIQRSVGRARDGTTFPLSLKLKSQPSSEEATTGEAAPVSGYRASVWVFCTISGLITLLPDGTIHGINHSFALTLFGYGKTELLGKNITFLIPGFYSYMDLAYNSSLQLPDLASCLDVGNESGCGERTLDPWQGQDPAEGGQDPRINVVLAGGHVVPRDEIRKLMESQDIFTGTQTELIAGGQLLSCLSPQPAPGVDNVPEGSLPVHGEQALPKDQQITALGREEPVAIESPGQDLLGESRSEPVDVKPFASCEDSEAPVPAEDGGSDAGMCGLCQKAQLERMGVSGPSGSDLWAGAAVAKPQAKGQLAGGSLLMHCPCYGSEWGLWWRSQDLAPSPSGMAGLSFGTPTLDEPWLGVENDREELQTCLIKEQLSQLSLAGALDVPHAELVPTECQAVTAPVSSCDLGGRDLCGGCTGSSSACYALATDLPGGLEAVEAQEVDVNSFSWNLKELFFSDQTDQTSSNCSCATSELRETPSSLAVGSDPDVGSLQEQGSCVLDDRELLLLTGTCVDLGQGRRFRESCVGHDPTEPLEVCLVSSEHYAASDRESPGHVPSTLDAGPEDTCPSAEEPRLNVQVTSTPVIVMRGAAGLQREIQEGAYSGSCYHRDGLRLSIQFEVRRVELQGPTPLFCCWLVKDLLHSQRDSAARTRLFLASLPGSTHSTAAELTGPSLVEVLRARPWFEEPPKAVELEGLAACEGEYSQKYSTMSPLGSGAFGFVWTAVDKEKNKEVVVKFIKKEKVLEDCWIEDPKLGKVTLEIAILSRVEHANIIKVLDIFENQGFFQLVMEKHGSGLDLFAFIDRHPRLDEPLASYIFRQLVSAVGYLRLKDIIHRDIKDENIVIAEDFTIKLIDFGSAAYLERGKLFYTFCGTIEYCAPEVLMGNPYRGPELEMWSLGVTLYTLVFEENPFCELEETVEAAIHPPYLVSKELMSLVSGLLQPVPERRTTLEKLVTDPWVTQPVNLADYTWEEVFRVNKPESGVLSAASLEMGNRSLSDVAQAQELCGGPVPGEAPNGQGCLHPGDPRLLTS

| SMILES | inhibition [1] [%] | inhibition [2] [%] | inhibition [3] [%] | inhibition [4] [%] | inhibition [5] [%] | inhibition [6] [%] | inhibition [7] [%] | inhibition [8] [%] | inhibition [9] [%] | inhibition [10] [%] |
| --- | --- | --- | --- | --- | --- | --- | --- | --- | --- | --- |
| COC(=O)Nc1nc2ccc(Sc3ccc(NC(=O)Nc4cc(C(F)(F)F)ccc4F)cc3)cc2[nH]1 | -0.67 | 1.15 | 2 | 8.5 | -0.17 | 1.59 | 0.05 | 33.7 | -0.09 | -0.3 |
| Cc1ccc(C(=O)NC(C)C)cc1-c1ccc(C(=O)NCC2CC2)cc1 | 2.12 | 0.53 | 0.4 | -0.31 | 1.18 | -5.49 | -6.57 | 0.13 | 0.56 | 0.1 |
| Fc1ccc(-c2ncn(C3CCNCC3)c2-c2ccnc(Oc3ccc(F)c(F)c3)n2)cc1 | 1.71 | -0.38 | -0.29 | 6.75 | 10.8 | 4.85 | 4.7 | -1.11 | -0.52 | -3.98 |
| Cc1nnc(-c2ccc(C)c(-c3ccc(C(=O)NCc4ccc(Cl)cc4)cc3)c2)o1 | 2.93 | -0.31 | 0.36 | 4.66 | 5.75 | 5.44 | 5.11 | 0.2 | 1.19 | -3.59 |
| O=C(Nc1n[nH]c2cc(-c3ccccc3)ccc12)C1CC1 | 3.6 | 0.21 | -1.15 | 8.27 | 7.18 | 5.27 | 4.5 | 1.3 | 0.46 | 0.26 |
| COc1cc(N2CCN(C(C)C)CC2)ccc1Nc1nc(Nc2ccc(F)cc2C(=O)NC[C@@H](O)CO)c2cc[nH]c2n1 | 1.35 | -0.25 | 0.96 | 21 | 62 | 6.76 | 21.1 | -0.41 | 1.79 | -3.35 |
| Fc1ccc(-c2nc3n(c2-c2ccncc2)CCS3)cc1 | 1.88 | -0.27 | -1.64 | 5.2 | 4.39 | 4.24 | 2.33 | 0.77 | 2.11 | -3.25 |
| NC(=O)c1cc(-c2ccncc2)cc(-c2ccccc2)c1N | 4.3 | 0.12 | -1.32 | 5.69 | 4.23 | 5.49 | 5.48 | 1.39 | 1.24 | -0.25 |
| COc1cc(Nc2ncc3c(C)nc(-c4cccc(C(F)(F)F)c4)n3n2)cc(OC)c1OC | 3.54 | -0.04 | 0.78 | 5.08 | 11.8 | 4.94 | 6.94 | 0.28 | 2 | 0.34 |
| c1ccc(-c2n[nH]cc2-c2ccnc(-c3ccc(OCCN4CCOCC4)cc3)c2)nc1 | 6.97 | 4.29 | 2.12 | 3.14 | 5.98 | -1.14 | -3.23 | 1.29 | 1.87 | 7.01 |
| O=C(Nc1n[nH]c2cc(-c3cc(F)ccc3F)ccc12)C1CC1 | -0.47 | -1.13 | -2.73 | 4.9 | 5.59 | 3.06 | 1.94 | -0.51 | 1.3 | 0.05 |
| COc1cc(C)c(N(C)C(=O)CN(C)C)cc1Nc1nc(Nc2cccc(F)c2C(N)=O)c2cc[nH]c2n1 | 1.79 | 0.61 | -1.13 | -1.13 | 2.95 | 3.64 | -0.16 | 1.05 | 3.33 | -3.42 |
| CN(C)CCCNc1nccc(-c2c(-c3ccc(F)cc3)nn3cc(C(F)(F)F)ccc23)n1 | 2.71 | 0.83 | -0.37 | -0.27 | 2.68 | 2.52 | 0.17 | 0.62 | 1.32 | -3.76 |
| Cc1ccc(C(=O)NC2CCC2)cc1-c1ccc(C(=O)NCC2CC2)cc1 | 0.79 | 0.3 | -1.21 | 2.32 | 2.85 | 3.61 | 2 | 0.78 | 1.55 | -0.51 |
| COc1cc2ncn(-c3cc(OCc4cccs4)c(C(N)=O)s3)c2cc1OC | 2.32 | 2.13 | 6.7 | 3.47 | 6.14 | 3.82 | 10.1 | 0.81 | 2.01 | -2.64 |
| O=C(Nc1ccc(Oc2ccc3[nH]c(NC(=O)c4ccccc4)nc3c2)cc1)Nc1cc(C(F)(F)F)ccc1F | 1.49 | 0.68 | 0.73 | 1.45 | 7.47 | 3.99 | 4.6 | 0.97 | 0.07 | -0.34 |
| CCC(=O)Nc1ccc(C)c(-c2ccc(C(=O)NCC3CC3)cc2)c1 | 1.92 | -0.16 | -0.9 | 1.26 | 4.36 | 2.68 | 2.43 | 1.37 | 1.55 | -2.01 |

| SMILES | inhibition [1] [%] | inhibition [2] [%] | inhibition [3] [%] | inhibition [4] [%] | inhibition [5] [%] | inhibition [6] [%] | inhibition [7] [%] | inhibition [8] [%] | inhibition [9] [%] | inhibition [10] [%] |
| --- | --- | --- | --- | --- | --- | --- | --- | --- | --- | --- |
| COc1cc2ncn(-c3cc(OCCc4ccccc4)c(C(N)=O)s3)c2cc1OC | 2.11 | 0.16 | -0.56 | 3.81 | 2.4 | 1.37 | 0.33 | -0.26 | -0.29 | -0.04 |
| Clc1ccc(CNc2nccc(-c3cnn4ncccc34)n2)cc1 | 2.93 | 0.92 | 1.97 | -0.23 | 5.35 | 2.58 | 2.28 | 1.63 | 3.93 | -0.52 |
| CCc1ccc(Oc2nccc(-c3c(-c4ccc(F)cc4)ncn3C3CCNCC3)n2)cc1 | 4.62 | -0.7 | 0.69 | 1.39 | 2.98 | 5.05 | 5.44 | 2.14 | 1.74 | 0.08 |
| N#Cc1ccc(Oc2nccc(-c3c(-c4ccc(F)cc4)ncn3C3CCNCC3)n2)cc1 | -1.45 | -0.29 | -0.33 | 5.34 | 6.84 | 4.1 | 4.74 | 1.27 | 2.26 | -0.01 |
| O=C(Nc1n[nH]c2nc(-c3ccco3)ccc12)C1CC1 | 0.11 | 0.36 | -0.43 | 1.05 | 3.2 | 0.75 | -0.31 | 1.36 | 0.54 | 0.1 |
| NC(=O)c1cc(-c2ccc(F)cc2)cc(-c2ccncc2)c1N | -0.63 | -1.01 | -1.24 | 5.8 | 5.92 | 4.55 | 5.76 | 0.02 | 1.09 | -0.12 |
| O=C1NC(=O)C(c2cccc(Cl)c2)=C1Nc1ccc(Cl)c(C(=O)O)c1 | 0.4 | 0.25 | 1.42 | 3.55 | 5.32 | 4.58 | 5.29 | -0.66 | -0.28 | -0.18 |
| O=C(NCC1CC1)c1ccc(-c2cccc(C(=O)NC3CC3)c2)cc1 | 1.08 | 0.62 | -1.02 | 1.06 | -2.22 | 2.3 | -1.04 | 0.15 | 0.34 | 0.75 |
| CN1CCN(CCCNc2nc3ccc(Oc4ccc(NC(=O)Nc5cc(C(F)(F)F)ccc5F)cc4)cc3[nH]2)CC1 | 2.75 | 1.07 | -1.18 | -0.01 | 0.68 | 2.23 | -0.8 | 0.7 | 0.87 | -1.87 |
| COc1ccc2cc(-c3c(-c4ccncc4)nc(-c4ccc(S(C)(=O)=O)cc4C)n3C)ccc2c1 | 1.75 | -0.05 | 2.36 | 5.34 | 5.99 | 5.31 | 5.26 | 2.41 | 2.08 | 0.92 |
| FC(F)(F)c1cccc(Nc2nccc(-c3cnn4nc(-c5ccccc5)ccc34)n2)c1 | 0.61 | 0.34 | 0.28 | 3.06 | 6.39 | 2.99 | 2.77 | 0.96 | -0.68 | 0.77 |
| O=C1Nc2ccc(I)cc2C1=Cc1cc(Br)c(O)c(Br)c1 | 2.16 | -2.03 | -1.55 | -0.98 | 3.92 | 4.05 | 4.75 | 2.05 | 11.4 | 0.13 |
| CS(=O)(=O)CCNCc1cc(-c2cc3c(Nc4ccc(OCc5cccc(F)c5)c(Cl)c4)ncnc3s2)cs1 | 0.65 | -1.66 | -1.38 | 1.42 | 3.57 | 3.77 | 4.76 | 1.41 | 2.26 | -0.84 |
| COc1cccc(/C=N/Nc2ncnc3c2cnn3-c2cccc(OC)c2)c1 | 0.57 | -0.3 | -1.16 | 0.94 | 2.68 | 3.6 | 2.4 | 0.63 | 1.58 | -0.75 |
| COc1cccc(-n2cnc3c(N/N=C/c4ccncc4)ncnc32)c1 | 4.05 | 1.87 | 4.15 | -0.02 | 2.55 | 1.83 | 6.48 | -0.24 | -0.03 | -3.51 |
| CCS(=O)(=O)c1ccc(OC)c(Nc2ncc(-c3cccc(-c4ccccc4F)c3)o2)c1 | 0.68 | -0.22 | -0.96 | 1.99 | 9.38 | 0.01 | -0.67 | -0.29 | 5.63 | 0.1 |
| O=C1Nc2ccccc2/C1=C/Nc1ccc(-n2cncn2)cc1 | 10.2 | 0.03 | 1.73 | 9.39 | 33.6 | 5.95 | 18.7 | 0.85 | 0.68 | 0.56 |
